{"source": "PubChem BioAssay AID912", "about": "(National Center for Advancing Translational Sciences (NCATS), 2007)", "note": "Several values for one entry are separate records, joined by “and”; a condition that tells them apart may be missing. Identical values can stand only once. About 470 (0.67%) of roughly 70,000 compounds were called active. Entries that show only a call come without a potency. Not shown: some 18% with an inconclusive outcome. Many of the other results were omitted from the sample, so actives are more common in it than they were. Values without a mark were called inactive. The call rests on the fitted dose curve. Potency means the concentration at half of the fitted maximal effect."}
{"experiment": "qHTS Assay for Anthrax Lethal Toxin Internalization; further: nearly all actives have a fitted effect of over 50% in size", "conditions": "Cells, FRET ratio (460/530); series mostly up to 40 µM"}
{"smiles": "CO[C@H]1COC(=O)CCC[C@@H](C)[C@H](OC)COC(=O)[C@@H](C)NC(=O)C/C=C\\[C@@H]1C", "activity change, negative = inhibition": "-7.25% [at 8 µM]"}
{"smiles": "O=Cc1c(Cl)cccc1Cl", "activity change, negative = inhibition": "inactive"}
{"smiles": "CN=C1SC(C(=O)O)CC(=O)N1C", "note": "(stereo not drawn)", "activity change, negative = inhibition": "inactive"}
{"smiles": "CCCCCCN(C(=O)CCCCCN1C(=O)NC(c2ccc(C(F)(F)F)cc2)C(C(=O)OCc2ccccc2)=C1C)C(C(=O)NCCCC)c1ccc(OCC(=O)OC)c(C(=O)OC)c1", "note": "(stereo not drawn)", "activity change, negative = inhibition": "inactive"}
{"smiles": "Cc1nc2ccccc2c2oc(C(=O)NCCCN3CCC(C)CC3)cc12", "Potency": "5.01 µM (active)"}
{"smiles": "Cc1cc(C(=O)O)ccc1[N+](=O)[O-]", "activity change, negative = inhibition": "inactive"}
{"smiles": "Cc1cc(N2CCCCC2)nc2ccc(Cc3ccc4nc(N5CCCCC5)cc(C)c4c3)cc12", "activity change, negative = inhibition": "3.79% [at 8 µM]"}
{"smiles": "Cc1cccc(C(=O)O)c1[N+](=O)[O-]", "activity change, negative = inhibition": "inactive"}
{"smiles": "CS(=O)(=O)N1CCC2(CC1)CN(c1ccncc1)C2", "activity change, negative = inhibition": "inactive"}
{"smiles": "CC(C)CN1CCc2nc(-c3ccccc3)c3c(c2C1)COC(C)C3", "note": "(stereo not drawn)", "activity change, negative = inhibition": "-16% [at 8 µM]"}
{"smiles": "Cc1ccccc1S(=O)(=O)Cc1ccc(C(=O)NCCN2CCCCC2C)o1", "note": "(stereo not drawn)", "activity change, negative = inhibition": "inactive"}
{"smiles": "CCOC(=O)N1CCC(NC(=O)COc2cc(=O)n(C)c3ccccc23)CC1", "activity change, negative = inhibition": "inactive"}
{"smiles": "Cc1cccc(C(=O)O)c1", "activity change, negative = inhibition": "inactive"}
{"smiles": "COc1cccc([C@H](O)Cn2cc(-c3ccc(CON=C(C)C)cc3)nn2)c1", "activity change, negative = inhibition": "-1.91% [at 8 µM]"}
{"smiles": "C[C@]1(C(=O)NCCc2c[nH]c3ccccc23)C=C[C@@H](Cc2ccccc2)N1C(=O)c1ccccc1", "activity change, negative = inhibition": "inactive"}
{"smiles": "c1ccc(Oc2ccccc2)cc1", "activity change, negative = inhibition": "inactive"}
{"smiles": "C=CCOC(=O)c1ccccc1C(=O)OCC=C", "activity change, negative = inhibition": "inactive"}
{"smiles": "Cc1ccc2oc(=O)ccc2c1", "activity change, negative = inhibition": "inactive"}
{"smiles": "C/C(CCN1CCCCc2nc(C)c(C)cc21)=N\\O[C@@H](C)c1cn([C@@H]2COC[C@@H]2O)nn1", "activity change, negative = inhibition": "16% [at 8 µM]"}
{"smiles": "CCOC(=O)[C@]1(C(/C=C/c2ccco2)NC(=O)OC)CCCC1=O", "note": "(stereo partly drawn)", "activity change, negative = inhibition": "-10.5% [at 8 µM]"}
{"smiles": "COC(=O)[C@@H]1CC[C@H](C)[C@@H](c2ccc(C)cc2)N1C(=O)c1ccc(/C=N\\OC[C@@H](O)COCc2ccco2)cc1", "activity change, negative = inhibition": "12.1% [at 8 µM]"}
{"smiles": "CC(C)(O)/C=C\\C(=O)[C@](C)(O)[C@H]1[C@H](O)C[C@]2(C)[C@@H]3CC=C4[C@@H](C=C(O)C(=O)C4(C)C)[C@]3(C)C(=O)C[C@@]12C", "Potency": "0.0316 µM (active)"}
{"smiles": "CC(C)CC1(C(=O)NCc2ccccn2)C=CCN1C(=O)c1ccccc1", "note": "(stereo not drawn)", "activity change, negative = inhibition": "inactive"}
{"smiles": "O=C(CC(Cc1ccccc1)C(=O)O)NCCc1ccc2c(c1)OCO2", "note": "(stereo not drawn)", "activity change, negative = inhibition": "inactive"}
{"smiles": "CSc1nc2ccc(S(=O)(=O)N3CCc4ccccc43)cc2s1", "activity change, negative = inhibition": "inactive"}
{"smiles": "CC[C@]1(C)CC(=O)NC1=O", "activity change, negative = inhibition": "inactive"}
{"smiles": "C#CCC(C(=O)OC)(C(=O)OC)C(C[N+](=O)[O-])c1ccccc1", "note": "(stereo not drawn)", "activity change, negative = inhibition": "2.17% [at 8 µM]"}
{"smiles": "COC(=O)C1=C(C)N(Cc2ccccc2)C2=C3C(=O)N(c4ccccc4)C(=O)C3[C@@](O)(C(=O)OC)C(=O)N2C1c1ccccc1", "note": "(stereo partly drawn)", "activity change, negative = inhibition": "-8.4% [at 8 µM] and -8.22% [at 8 µM]"}
{"smiles": "C1CCC2OC2C1", "note": "(stereo not drawn)", "activity change, negative = inhibition": "inactive"}
{"smiles": "CCCNC(=O)OC[C@@H]1O[C@H](c2ccccc2)C=C[C@@H]1Oc1ccc(OC)cc1", "activity change, negative = inhibition": "-2.83% [at 8 µM]"}
{"smiles": "CCOC(=O)C1Cn2c(nc3c(c2=O)C(C)(CC)Cc2ccccc2-3)S1", "note": "(stereo not drawn)", "Potency": "6.31 µM (active)"}
{"smiles": "COc1ccc2[nH]cc(CCNc3ncnc4ccc(-c5ccccc5CN(C)C)cc34)c2c1", "activity change, negative = inhibition": "inactive"}
{"smiles": "COCCn1c(=O)c(-c2cc(F)cc(F)c2)nc2cncnc21", "activity change, negative = inhibition": "inactive"}
{"smiles": "O=C(O)c1nccnc1C(=O)Nc1ccc(Br)cn1", "activity change, negative = inhibition": "inactive"}
{"smiles": "CSc1nnc2c(n1)OC(c1cn(C)c3ccccc13)N(C(C)=O)c1ccccc1-2", "note": "(stereo not drawn)", "activity change, negative = inhibition": "inactive"}
{"smiles": "O=NO", "activity change, negative = inhibition": "inactive"}
{"smiles": "CC1CCCC(C)N1CCCNC(=O)c1cc2c(=O)n(C)c3ccccc3c2n1C", "note": "(stereo not drawn)", "Potency": "3.98 µM (active)"}
{"smiles": "O=C(O)C1CCCN(S(=O)(=O)c2cccc3cccnc23)C1", "note": "(stereo not drawn)", "activity change, negative = inhibition": "inactive"}
{"smiles": "OCCCNCc1ccccn1", "activity change, negative = inhibition": "9.72% [at 8 µM]"}
{"smiles": "CC(=O)c1c(O)c(C)c(O)c(Cc2c(O)c3c(c(C(=O)/C=C\\c4ccccc4)c2O)OC(C)(C)C=C3)c1O", "Potency": "15.8 µM (active)"}
{"smiles": "CC(C)CO/N=C1/C[C@@H](O)[C@@H](O)[C@@H]2[C@@H]3C(=O)N(C[C@@H]4CCCO4)C(=O)[C@H]3CC[C@@H]12", "activity change, negative = inhibition": "0.14% [at 8 µM]"}
{"smiles": "CC(=O)CC(C)C", "activity change, negative = inhibition": "inactive"}
{"smiles": "C/C=C1\\C(=O)C[C@@H]2[C@@H]3CCC4=CC(=O)CC[C@@]4(C)[C@H]3CC[C@@]12C", "activity change, negative = inhibition": "inactive"}
{"smiles": "CN1CCc2nc(-c3ccccc3)c(-c3ccccc3)cc2C1", "activity change, negative = inhibition": "-6.08% [at 8 µM]"}
{"smiles": "CC(=O)Oc1ccc(C(=O)Nc2nccs2)cc1", "activity change, negative = inhibition": "inactive"}
{"smiles": "Cn1c(=O)n2n(c1=O)[C@H]1[C@H](O)[C@H]3O[C@H]3C(=O)[C@H]1CC2", "activity change, negative = inhibition": "12.4% [at 8 µM]"}
{"smiles": "COC(=O)C1(C)C=CCN1C(=O)c1ccccc1", "note": "(stereo not drawn)", "activity change, negative = inhibition": "inactive"}
{"smiles": "C[C@@H](c1ccccc1)N1C(=O)[C@H]2[C@H]3[C@H](O)[C@H](O)C/C(=N/OC[C@@H](O)COCc4ccco4)[C@@H]3CC[C@@H]2C1=O", "activity change, negative = inhibition": "0.141% [at 8 µM]"}
{"smiles": "CO/N=C\\[C@@H](C)[C@H](OCc1ccccc1)C(C)C", "activity change, negative = inhibition": "1.89% [at 1.6 µM]"}
{"smiles": "COCCNC(=O)COc1ccc(C)c(C)c1", "activity change, negative = inhibition": "inactive"}
{"smiles": "COc1ccc(N)c(C)c1", "activity change, negative = inhibition": "inactive"}
{"smiles": "Cc1nc2cnc(N3CCNCC3)nc2n(CCc2ccccc2)c1=O", "activity change, negative = inhibition": "inactive"}
{"smiles": "O=C(COc1ccc2oc3c(c2c1)CCCC3)Nc1ccccn1", "activity change, negative = inhibition": "inactive"}
{"smiles": "Cn1c(C(=O)NCCN2CCc3ccccc3C2)cc2c(=O)[nH]c3ccccc3c21", "activity change, negative = inhibition": "inactive"}
{"smiles": "COc1ccc2c(=O)cc(-c3ccccc3)oc2c1O", "activity change, negative = inhibition": "inactive"}
{"smiles": "CCOC(=O)C1CCc2nc3ccccc3c(=O)n21", "note": "(stereo not drawn)", "activity change, negative = inhibition": "inactive"}
{"smiles": "CC(C)C[C@H](NC(=O)NCCc1ccc(Cl)cc1)C(=O)O", "activity change, negative = inhibition": "inactive"}
{"smiles": "CCCn1c(C)nc2c(NCCCCN(CC)CC)nc(C)nc21", "activity change, negative = inhibition": "inactive"}
{"smiles": "O=C(NCCc1ccc2c(c1)OCCO2)c1cc2ccccc2o1", "Potency": "12.6 µM (active)"}
{"smiles": "O=C1[C@H]2[C@H]3[C@H](O)[C@H](O)C/C(=N/OCc4ccccc4)[C@H]3CC[C@@H]2C(=O)N1Cc1ccccc1", "activity change, negative = inhibition": "0.866% [at 1.6 µM]"}
{"smiles": "O=C1OCCC=C1[C@@H](O)CCc1ccccc1", "activity change, negative = inhibition": "-3.54% [at 1.6 µM]"}
{"smiles": "CN1CCN(CCCNC(=O)c2cc3c(=O)oc4ccccc4c3s2)CC1", "activity change, negative = inhibition": "inactive"}
{"smiles": "COc1ccc(N2C(=O)c3cccc4cccc(c34)C2=O)nn1", "Potency": "7.94 µM (active)"}
{"smiles": "CCCC[C@H]1C(=O)N(c2ccccc2)N(c2ccc(O)cc2)C1=O", "activity change, negative = inhibition": "-4.13% [at 3.58 µM]"}
{"smiles": "CC(C)C[C@@H](CC(=O)N[C@@H](CCC(=O)O)CC(=O)O)NC(=O)[C@@H]1CCCC[C@H]1NC(=O)C[C@@H](NC(=O)C[C@H](CO)NC(=O)[C@@H]1CCCC[C@H]1N)C(C)C", "activity change, negative = inhibition": "inactive"}
{"smiles": "CCOc1ccc(/C(O)=C2/C(=O)C(=O)N(Cc3cccnc3)C2c2ccc(N(C)C)cc2)c(C)c1", "note": "(stereo not drawn)", "activity change, negative = inhibition": "inactive"}
{"smiles": "CCOC(=O)N/N=C1/C[C@@H](O)[C@@H](O)[C@@H]2[C@@H]3C(=O)N(CC)C(=O)[C@H]3CC[C@H]12", "activity change, negative = inhibition": "4.77% [at 8 µM]"}
{"smiles": "CC(C)[C@@H](CC(=O)N[C@@H]1CCNC[C@H]1C(=O)N[C@H](CC(=O)N[C@@H](CCC(=O)O)CC(=O)O)Cc1ccccc1)NC(=O)C[C@H](CO)NC(=O)[C@@H]1CNCC[C@H]1N", "activity change, negative = inhibition": "inactive"}
{"smiles": "CC(C)(C)c1ccc(OC2C=CC(C#Cc3ccccc3)OC2CO)cc1", "note": "(stereo not drawn)", "activity change, negative = inhibition": "-3.38% [at 8 µM]"}
{"smiles": "Cc1c(C)c2c(c(C)c1O)CC[C@@](C)(CN1CCN(c3cc(N4CCCC4)nc(N4CCCC4)n3)CC1)O2", "activity change, negative = inhibition": "inactive"}
{"smiles": "CCC[C@@H]1C[C@@]1(CCC)C(NC(=O)c1ccc(-c2ccccc2)cc1)c1cccc(Cl)c1", "note": "(stereo partly drawn)", "activity change, negative = inhibition": "inactive"}
{"smiles": "Nc1ccccc1N", "activity change, negative = inhibition": "inactive"}
{"smiles": "C[C@@H]1C[C@H]2[C@@H]3C[C@H](F)C4=CC(=O)C=C[C@@]4(C)[C@]3(F)[C@H](O)C[C@]2(C)[C@@]1(O)C(=O)CO", "activity change, negative = inhibition": "2.5% [at 3.58 µM]"}
{"smiles": "CC1=C(C(=O)OCc2ccccc2)C(c2ccc(C(F)(F)F)cc2)NC(=O)N1CCCCCC(=O)O", "note": "(stereo not drawn)", "activity change, negative = inhibition": "inactive"}
{"smiles": "COc1ccc(-c2oc3cc(OC)ccc3c2C(=O)c2ccc(C#N)cc2)cc1", "activity change, negative = inhibition": "inactive"}
{"smiles": "COc1ccc(NC(=O)C2CCCN(S(=O)(=O)c3cccc4cccnc34)C2)cc1OC", "note": "(stereo not drawn)", "activity change, negative = inhibition": "inactive"}
{"smiles": "COCCn1c(=O)c(-c2cccs2)nc2cncnc21", "activity change, negative = inhibition": "inactive"}
{"smiles": "COC(=O)NC(c1ccccc1)[C@]1(C(C)=O)CCCC1=O", "note": "(stereo partly drawn)", "activity change, negative = inhibition": "-2.74% [at 8 µM]"}
{"smiles": "CS(=O)(=O)N1CCC2(CC1)CN(Cc1ccccc1)C2", "activity change, negative = inhibition": "inactive"}
{"smiles": "O=S(=O)(O)c1ccc(O)c2ncccc12.O=S(=O)(O)c1ccc(O)c2ncccc12.[Zn]", "activity change, negative = inhibition": "-0.63% [at 8 µM]"}
{"smiles": "CO[C@H]1COC(=O)[C@@H](OCc2ccccc2)/C=C\\[C@H](C)[C@@H](OC)COC(=O)[C@H](OCc2ccccc2)/C=C\\[C@@H]1C", "activity change, negative = inhibition": "-4.42% [at 8 µM]"}
{"smiles": "CCCC[C@@H]1C[C@H]1C(NC(=O)c1ccco1)c1ccc(C(=O)OC)cc1", "note": "(stereo partly drawn)", "activity change, negative = inhibition": "inactive"}
{"smiles": "C[C@H]1CC[C@H](C(=O)O)N[C@@H]1c1ccc(C#Cc2ccccc2)cc1", "activity change, negative = inhibition": "0.0911% [at 1.6 µM]"}
